Assay outcomes from PubChem BioAssay.
NS1 inh: qHTS Assay for Inhibitors of Influenza NS1 Protein Function | Potency, µM (series often up to 46.1 µM), for inactives: top-dose activity, positive = more growth | actives 0.4% (n = 270,000); calls by dose curve; note: potency is the fitted concentration of half-maximal effect; actives are rising curves; nearly all actives have a fitted effect of over 50% in size
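Recovery from NS1-induced slow growth read by OD600 in budding yeast switched to galactose assay medium (pH 6.0, -URA) at 1:100 dilution. Compound 23 nl per well; the matching strain lacking NS1 serves as control.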
Sm TGR inh: qHTS Assay for the Inhibitors of Schistosoma Mansoni Peroxiredoxins. Schistosoma mansoni thioredoxin glutathione reductase (TGR), Q962Y6. purified TGR, DTNB reduction, TNB absorbance 405 nm. Potency, µM (top dose mostly 114 µM), without a hit: top-dose activity change, negative = inhibition, actives largely listed as inhibitors. actives 3% (n = 360,000); note: potency is the fitted concentration of half-maximal effect; % is set by controls: 0 for no effect and ±100 for the full control effect; nearly all actives have a fitted effect of over 60% in size
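TGR 20 nM + NADPH 100 uM (dispensed conc.), cpd preinc 15 min RT; start with NADPH (500 uM addition) then DTNB (15 mM addition). Kinetic TNB absorbance, 405 nm filter. Four-parameter Hill fit across titration.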
FBPA Giardia inh: qHTS Assay for Inhibitors of Fructose-1,6-bisphosphate Aldolase from Giardia Lamblia; purified Giardia FBPA; Potency, µM (series often up to 59.6 µM), inactives show at the top dose activity, negative = inhibition, usual class: inhibitors; actives 0.71% (n = 290,000); note: potency is the fitted concentration of half-maximal effect; % is set by controls: 0 for no effect and ±100 for the full control effect; nearly all actives have a fitted effect of over 55% in size
Target sequence (A8B2U2 whole entry, looked up): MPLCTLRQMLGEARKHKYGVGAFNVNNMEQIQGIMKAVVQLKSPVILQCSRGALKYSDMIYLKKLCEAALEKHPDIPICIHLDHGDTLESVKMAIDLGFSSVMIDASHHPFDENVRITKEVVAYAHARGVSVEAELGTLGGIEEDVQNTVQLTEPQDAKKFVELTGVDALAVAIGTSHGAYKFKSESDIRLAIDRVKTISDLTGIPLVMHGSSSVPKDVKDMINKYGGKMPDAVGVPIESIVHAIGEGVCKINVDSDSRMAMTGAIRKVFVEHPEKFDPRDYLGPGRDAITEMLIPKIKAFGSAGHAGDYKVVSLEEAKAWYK
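40 nM FBPA preincubated 10 min at RT with compound (up to 57.5 uM final), then substrate plus GAPDH/TPI/NAD/arsenate coupling and diaphorase/resazurin added. Fluorescence read after 20 min at RT, 525/598 nm.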
Tb PYK inh: qHTS of Trypanosoma Brucei Inhibitors | pyruvate kinase (Trypanosoma brucei), Q57TT1 | TbPYK enzyme, Kinase-Glo Plus ATP luminescence, 45 min | Potency, µM (highest dose often 76.8 µM), for inactives: at the top dose activity, negative = inhibition, usual class: inhibitors | actives 0.12% (n = 410,000) | AID 624173, 2012; note: potency is the fitted concentration of half-maximal effect; % is set by controls: 0 for no effect and ±100 for the full control effect; nearly all actives have a fitted effect of over 50% in size
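Luminescence from Kinase-Glo Plus, added after a 45-minute room-temperature reaction, served as the end-point read-out. The enzyme and substrate were preincubated with compound before ADP (130 uM final) initiated turnover. Concentration-effect curves came from normalized qHTS data.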
LmPK inh: qHTS Assay for Inhibitors of Leishmania Mexicana Pyruvate Kinase (LmPK) | Q27686 | actives 0.37% (n = 290,000) | Potency, µM (series often up to 57.5 µM), for the others: at the highest dose activity change, negative = inhibition, hits mostly inhibitors | AID 1721, 2009 | purified LmPK, Kinase-Glo ATP luminescence, 1 h; note: potency is the fitted concentration of half-maximal effect; % is set by controls: 0 for no effect and ±100 for the full control effect
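Purified LmPK (0.1 nM) with 0.5 mM PEP and 0.1 mM ADP in imidazole buffer pH 7.2 with MgCl2/KCl, 1 h at room temperature. ATP formed was read by luciferase luminescence and normalized to no-enzyme and uninhibited controls.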
RE007 growth inh: qHTS Assay for Inhibitors of the HIV-1 protein Vpr | Potency, µM (doses to about 92.2 µM), inactives show at the top dose activity change, negative = less growth, actives largely listed as inhibitors | actives 0.21% (n = 360,000) | S. pombe RE007 Vpr strain, BacTiter-Glo ATP luminescence, 24 h; active = well fitted falling curve with a large enough effect; inconclusive = small, poorly fitted or top-dose-only effect; inactive = no such curve, though single readings can be large or run the other way; note: potency is the fitted concentration of half-maximal effect; % is set by controls: 0 for no effect and ±100 for the full control effect; nearly all actives have a fitted effect of over 50% in size
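Fission yeast RE007 carrying one integrated HIV-1 vpr copy, seeded at OD 0.01 in PMG+AL medium with 23 nL pinned compound. Grown 24 h at 30 degrees; viability read by BacTiter-Glo luminescence after 5 min.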
NS1 inh valid: Assay for Inhibitors of Influenza NS1 Protein Function: Hit Validation. shares compounds with NS1 inh. influenza NS1 function cell assay, 15-point titration. activity change, negative = inhibition, % at 32.9 µM. 1,400 tested, under 10 active. AID 492980, 2010; calls by dose curve; note: 0% is about no effect
Flu PR8 replic: Assay for Inhibitors of Influenza NS1 Protein Function: Influenza virus replication assay in MDCK cells infected with virus A/PR/8/34; shares compounds with NS1 inh; actives 30% (n = 95); virus titer (log TCID50), log10 TCID50 at 5 µM; MDCK infected influenza A/PR/8/34, virus titer TCID50; hits give low values; AID 504647, 2011; call rule not given here
An asterisk follows results filed as active; u = inconclusive; x = no result given. Sampled rows, rich in hits. Any-hit rate of the full collection: about 3.5%. Unless noted, calls come from the whole dose curve; as a rule, active = well fitted curve in the direction sought with a large enough effect; inconclusive = small, poorly fitted or top-dose-only effect, or another doubt; inactive = no such curve, though single readings can be large; an effect the other way counts as inactive or inconclusive.

SMILES	NS1 inh	Sm TGR inh	FBPA Giardia inh	Tb PYK inh	LmPK inh	RE007 growth inh	NS1 inh valid	others
CCOC(=O)CC1Sc2ccccc2NC1=O (stereo not drawn)	1%	-16%	-6%	-1%	1%	3%	x
O=C(NCc1cc(C(F)(F)F)cc(C(F)(F)F)c1)C12CN(Cc3ccccc3)CC1C(c1cccc([N+](=O)[O-])c1)=NO2 (stereo not drawn)	22µM*	0%	-5%	3%	-2%	u	-18	Flu PR8 replic=7.3*
Cn1c(=O)c2c(nc(Br)n2CCCc2ccccc2)n(C)c1=O	-3%	-2%	-17%	0%	1%	1%	x
COc1ccc(C2=Nn3c(nnc3-c3cc(OC)ccc3OC)SC2)c(OC)c1	x	x	-2%	x	x	x	x
COCC(C)N=C1NN=C(c2c[nH]c3ccccc23)CS1 (stereo not drawn)	u	2%	2%	-6%	0%	4%	-2
Nc1c(/C=C2/C=CC(=O)C(O)=C2)c(=O)nc2sc(CC(=O)N3CCCCC3)nn12	14µM*	-3%	u	0%	12%	8%	-11
Cc1ccc(S(=O)(=O)N2CCC(=O)N(C(COCc3ccc(Cl)cc3Cl)Cc3ccccc3)CC2)cc1 (stereo not drawn)	u	4%	-1%	2%	6%	5%	-4	Flu PR8 replic=7.5*
Cc1nc2nc(C)c(CCC(=O)NCCc3ccccc3)c(C)n2n1	x	-6%	x	-3%	x	x	x
COC(=O)[C@@]1(Cc2ccc(F)cc2)[C@H]2c3cc(C(=O)N4CCCC4)n(CCc4ccc(O)c(O)c4)c3C[C@H]2CN1C(=O)c1ccccc1	8.9µM*	u	-30%	x	-2%	x	4
COc1ccc(NC(=S)NCCC(c2ccccc2)c2ccccc2)c(OC)c1	11µM*	7%	-8%	-3%	2%	7%	u
Cn1c(O)c(N=NC(=S)Nc2ccccc2F)c2cc(S(=O)(=O)N3CCOCC3)ccc21	x	-1%	0%	2%	-2%	-3%	x
CCC(C)OC(=O)c1[nH]c2c(c1C)C(=O)CC(c1ccc(N(C)C)cc1)C2 (stereo not drawn)	10µM*	-26%	-26%	-1%	-4%	12%	-24
COc1cccc(N2CC(O)=C(c3ccccc3)C2=N)c1	7.1µM*	-1%	1%	-6%	-3%	-22%	1
O=C(Nc1ccc(NC(=S)NC(=O)c2ccco2)cc1)c1ccc(Br)cc1	x	x	x	-17%	x	-17%	x
CCCC1(c2ccccc2)NC(=O)N(CC(=O)c2[nH]c(C)c(C(=O)OCC)c2C)C1=O (stereo not drawn)	u	-9%	-6%	3%	-1%	25%	16	Flu PR8 replic=6.7*
Cc1ccc(S(=O)(=O)Nc2ccc3nc(-c4cccn4C)[nH]c3c2)cc1	1.6µM*	0%	-2%	0%	2%	-7%	-34	Flu PR8 replic=8.5
CCS(=O)(=O)Nc1cccc(C2=NN(S(=O)(=O)c3ccc(C)cc3)C(c3cccs3)C2)c1 (stereo not drawn)	13µM*	-10%	-1%	-3%	2%	24%	13
